From PubChem BioAssay (NCI)
This is part of a sample that, as a whole, favours compounds with a hit. Of some 79,000 tested, about 15% had one in any assay. Cut-off read from the data, not from the text of the source: active = growth inhibition above about 70%; inactive = the rest. *1 amine or outer side, *2 acyl side, *3 side chain or, on linkers, in order; H or OH if unused. Where a SMILES comes first, the peptide text is derived from it. Bridges are numbered along the chain shown (N, C = ends). [ ]: non-standard residue; d: D form. The star is where a group is joined. X16 = CC(C)C(C)C(C(=O)[*:2])N(C)[*:1]; Picolinoyl(3-OH) = O=C(c1ncccc1O)*; NMePhg = CN[CH](C(=O)O)c1ccccc1; Hyp = O=C(O)[CH]1C[CH](O)CN1; Sar = CNCC(=O)O

Legend:
[1] = NCI Yeast Anticancer Drug Screen. Data for the rad50 strain (AID 155);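 note: 0% = growth of vehicle-only cultures of the same strain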; settings: S. cerevisiae rad50 strain growth inhibition; at 50.0 µM; stronger effect = higher value
Outline: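 Inhibition values express reduced yeast growth in compound-treated cultures relative to vehicle-treated controls.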

[2] = NCI Yeast Anticancer Drug Screen. Data for the mec2-1 strain (AID 157); settings: S. cerevisiae mec2-1 strain, at 50.0 µM, stronger effect = higher value
Outline: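 mec2-1 yeast strain, carrying an alteration in DNA damage repair or cell cycle control, was exposed to compounds; growth inhibition was measured relative to vehicle-treated controls.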

[3] = NCI Yeast Anticancer Drug Screen. Data for the sgs1 mgt1 strain (AID 161);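 note: 0% = growth of cultures given vehicle only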; settings: S. cerevisiae sgs1 mgt1 strain, at 50.0 µM, stronger effect = higher value
Outline: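 Growth of a repair-deficient yeast mutant was monitored after compound treatment and expressed as inhibition relative to vehicle-treated cultures.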

[4] = NCI Yeast Anticancer Drug Screen. Data for the cln2 rad14 strain (AID 165);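 note: 0% = growth equal to vehicle treated cultures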; settings: S. cerevisiae cln2 rad14 strain, at 50.0 µM, stronger effect = higher value
Outline: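 Yeast carrying cln2 and rad14 alterations (cell cycle control and DNA damage repair) were exposed to compounds. Growth inhibition was measured against vehicle-treated controls.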

[5] = NCI Yeast Anticancer Drug Screen. Data for the bub3 strain (AID 167); settings: S. cerevisiae bub3 mutant strain, at 50.0 µM, stronger effect = higher value
Outline: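 Steps: expose the mutant yeast strain to compound; grow alongside vehicle-treated cultures; measure growth; express inhibition against the vehicle cultures.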

[6] = NCI Yeast Anticancer Drug Screen. Data for the mlh1 rad18 strain (AID 175); settings: S. cerevisiae mlh1 rad18 strain growth inhibition; at 50.0 µM; stronger effect = higher value
Outline: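 Growth inhibition of the yeast strain was measured after compound exposure and expressed relative to vehicle-treated controls. The strain carries defined defects in DNA damage repair.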

Measured: growth inhibition

CCOC(=O)CSC(=O)NCCCl
inactive: [1] 21.1% | [2] -0.5% | [3] -2.8% | [4] 8.45% | [5] 17.6% | [6] 9.1%

Cc1cn(C2CC(NO)C(CO[Si](C)(C)C(C)(C)C)O2)c(=O)[nH]c1=O (configuration not stated)
inactive: [1] -3.75% | [2] -0.25% | [3] -3.45% | [4] -3.9% | [5] -30.4% | [6] -35.7%

Cc1cccc(C)c1NC(=O)CCC/C(CC(=O)c1ccc(F)cc1)=N\NC(=O)C(=O)NN
inactive: [1] 20.2% | [2] 2.7% | [3] 2.4% | [4] -32.1% | [5] -4.9% | [6] 19.8%

O=C1C(=S)Nc2cccc(F)c21
inactive: [1] 38% | [2] 45% | [3] 33.2% | [4] -3.65% | [5] 43.7% | [6] 33%

CCCCSC(N)=O
inactive: [1] -1.5% | [2] 0% | [3] -15.1% | [4] 10.7% | [5] 17.3% | [6] 11.2%

NC(=O)CCBr
inactive: [1] -15.3% | [2] 20.2% | [3] -5.45% | [4] -20.4% | [5] 1.3% | [6] -29.1%

COc1ccc2[nH]cc(CC(N)=O)c2c1
inactive: [1] -25.8% | [2] -28.8% | [3] -39.4% | [4] 12.7% | [5] -41.4% | [6] -19.5%

CC1CC12OC(=O)N(c1cc(Cl)cc(Cl)c1)C2=O (configuration not stated)
inactive: [1] 1.7% | [2] 8.9% | [3] 14.3% | [4] 35.1% | [5] -2.05% | [6] 16.6%

C[N+](C)(N)CCC[N+](C)(C)N
inactive: [1] 12.4% | [2] 5.2% | [3] -3.3% | [4] -29.4% | [5] -52.6% | [6] -3.4%

Oc1ccc2nccnc2c1
inactive: [1] 10.1% | [2] 1.6% | [3] 10.2% | [4] -1.6% | [5] 3.6% | [6] 13.1%

O=C(/C=C\c1ccc(/C=C\C(=O)c2ccccc2O)cc1)c1ccccc1O
inactive: [1] 8.5% | [2] -13.3% | [3] -8.75% | [4] -3.75% | [5] 22.2% | [6] -23.3%

Oc1cc(O)c(Cl)cc1Cl
inactive: [1] 15.4% | [2] -4.25% | [3] -22.8% | [4] -2.95% | [5] -12.3% | [6] 23.3%

C=CCOC(=O)/C=C/C
inactive: [1] 7% | [2] 2.7% | [3] -4.05% | [4] -11.3% | [5] -2.55% | [6] -1.35%

C/C=C1\CN2CCc3c([nH]c4ccccc34)C2CC1CCO (configuration not stated)
inactive: [1] -16.8% | [2] -10.9% | [3] -5.4% | [4] 12.7% | [5] -26.7% | [6] -24.9%

Clc1ccccc1C(N1CCCCC1)C(Cl)(Cl)Cl (configuration not stated)
inactive: [1] 26.6% | [2] 14.6% | [3] 12.8% | [4] 18% | [5] 3.85% | [6] 21.3%

O=C(N/N=C\c1ccc([N+](=O)[O-])cc1)Nc1cccc2ccccc12
inactive: [1] -49% | [2] 13.3% | [3] -42.4% | [4] -14.4% | [5] -1% | [6] -41.8%

CCNc1ccc(-c2ccc(NCC)cc2)cc1
inactive: [1] 31.6% | [2] -14% | [3] 26% | [4] 3.2% | [5] -1.45% | [6] 36.9%

CC(CCCSC(=N)N)SC(=N)N (configuration not stated)
inactive: [1] 4.9% | [2] -3.5% | [3] -0.3% | [4] 24.2% | [5] -2.2% | [6] 12.6%

CC(C)CC1NC(=O)C(NC(=O)c2ncccc2O)C(C)OC(=O)C(c2ccccc2)N(C)C(=O)C(C)NC(=O)C(C(C)C(C)C)N(C)C(=O)CN(C)C(=O)C2CC(O)CN2C1=O (configuration not stated) ({Picolinoyl(3-OH)}-TL[Hyp][Sar][X16]A[NMePhg]; ester 1-C; configuration not given here)
inactive: [1] 15.8% | [2] 3.65% | [3] 19.1% | [4] 3% | [5] -10.9% | [6] -2.35%

CCOC(=O)C1CSC(c2ccccc2)=N1 (configuration not stated)
inactive: [1] 8.75% | [2] -4.4% | [3] -2.35% | [4] -4.25% | [5] -8.35% | [6] 27.1%

CCOC(=O)c1cc2c(nc1N)C(=O)CCC2
inactive: [1] -0.1% | [2] 6.25% | [3] 34.2% | [4] 16.9% | [5] 30.9% | [6] -30.9%

CC1=NN(C(=O)c2ccncc2)C(=O)C1N=Nc1ccc(F)cc1 (configuration not stated)
inactive: [1] -4.65% | [2] -10.2% | [3] -7.65% | [4] -5.2% | [5] -7.15% | [6] -4.9%

O=S(c1ccc(O)cc1)c1ccc(O)cc1
inactive: [1] -24.2% | [2] -4.95% | [3] 0.55% | [4] 1.35% | [5] -1.1% | [6] -2.35%

CN(C)CCCN1CCc2c([nH]c3ccccc23)C1c1cccnc1 (configuration not stated)
inactive: [1] -3.35% | [2] -14.8% | [3] -0.45% | [4] -0.75% | [5] -6.2% | [6] -21.1%

Cc1ccc(C)[nH]1
inactive: [1] -2.85% | [2] 7.35% | [3] -8.45% | [4] 53.2% | [5] -4.4% | [6] 18.1%

CC(=O)c1cc(Cl)ccc1Cl
inactive: [1] 23.9% | [2] -6.2% | [3] -0.8% | [4] 33% | [5] -3.05% | [6] 26.1%

CC(=O)N(C(C)=O)c1ccccc1/C=C1\CCOC1=O
inactive: [1] -16.4% | [2] -18.9% | [3] -2.25% | [4] -5.05% | [5] 11.6% | [6] -17.6%

CC1CCCC(C(O)(C(=O)O)C2CCCCC2)C1 (configuration not stated)
inactive: [1] 23.2% | [2] 12.6% | [3] 22.4% | [4] 13.1% | [5] 13.1% | [6] 26.6%

CC(C)(C)C(=O)O[C@H]1C=C[C@@H](O)[C@@H]2[C@H]1[C@@H]1C=C[C@H]2C1
inactive: [1] 28.1% | [2] 41.6% | [3] 66.8% | [4] 11.6% | [5] 55.9% | [6] 53.5%

Cc1cn(C)c2c1-c1c(cnn1-c1ccccc1)CC2
inactive: [1] 15.6% | [2] 3.75% | [3] 44% | [4] -2.4% | [5] 4.8% | [6] 23.4%

CCOC(=O)C(O)C(O)C(O)C(O)C(=O)OCC (configuration not stated)
inactive: [1] 5.6% | [2] -8.15% | [3] 1.9% | [4] -2.35% | [5] -7.7% | [6] -8.75%

Clc1ccc(CSc2cnnc3c(Br)cccc23)c(Cl)c1
inactive: [1] -5.3% | [2] -11.5% | [3] -10.8% | [4] -39.2% | [5] 1.8% | [6] 0.85%

CCCCCCCC/C=C\CCCCCCCC(=O)N1CCN(C(=O)CCCCCCC/C=C/CCCCCCCC)C1
inactive: [1] 20.4% | [2] -13.3% | [3] 4.05% | [4] 16.4% | [5] 0.15% | [6] -8.35%

CC(C)(C)OC(=O)NC(Cc1ccccc1)C(=O)OCN1C(=O)C2C3C=CC(C2C1=O)C1C2C(=O)N(COC(=O)C(Cc4ccccc4)NC(=O)OC(C)(C)C)C(=O)C2C31 (configuration not stated)
inactive: [1] 26.8% | [2] -4.1% | [3] -0.5% | [4] -6.55% | [5] 8.25% | [6] 20.4%

CC(=O)Nc1c(C)cccc1F
inactive: [1] 2.35% | [2] 6.45% | [3] -3.95% | [4] 12.1% | [5] 3.3% | [6] -12.4%

C/C(=N\NC(=S)NCCCCNC(=S)N/N=C(\C)c1ccccn1)c1ccccc1
inactive: [1] -4.15% | [2] 36.1% | [3] 14.7% | [4] 3.65% | [5] 38.4% | [6] 13.9%

O=C1OC(c2ccc(Cl)cc2)=C/C1=C/c1ccccn1
inactive: [1] -1.4% | [2] 10% | [3] 5.2% | [4] -34% | [5] 4.55% | [6] 11.3%
